# Screen size: about 68,000 compounds; about 2,700 (4%) showed an effect of 50% or more. The list comes from a sample in which strong results are over-represented; it also holds similar structures and randomly drawn compounds.
# Test system: Plasmodium berghei
# Experiment: Screen against P. berghei liver stage (PbLuc), transformed with Luciferase, at 2uM
# Format: functional, HepG2
# Conditions: tested at 2 uM
row,Compound,INHIBITION [%]
1,Cc1ccc(CN2CCOC(C)(c3cnn(C)c3)C2)cc1 (centres undefined),21
2,CN(C)S(=O)(=O)c1csc(C(=O)N2CCSCC2)c1,68.33
3,Cc1ccc([C@]2(O)CC[C@H]3CN(Cc4cccnc4)C[C@H]32)nc1,12.16
4,CCCS(=O)(=O)N1C[C@@H]2CN(Cc3ccoc3)CCO[C@@H]2C1,33.4
5,CCCN1CCC(c2nc3ccc(C)cn3n2)CC1,20.01
6,CN(CCc1cn[nH]c1)C(=O)C1CC(=O)N(Cc2ccccn2)C1 (centres undefined),48.93
7,CCS(=O)(=O)N1CCC2(CN(Cc3ccc(C)o3)C2)C1,54.23
8,Cc1[nH]c2ccccc2c1-c1ccnc(N[C@H](CO)CC(C)C)n1,-48.87
9,CO[C@@H]1CC[C@@H](NC(=O)c2ccc(OCCN3CCCC3)cc2)[C@H]1O,-1.51
10,CCOC(=O)N(C)C1CCN(Cc2cnc3ccccn23)CC1,2.26
11,COCc1ccc(C(=O)NS(=O)(=O)c2ccc3c(c2)CCC(=O)N3)cc1,24.36
12,CC(=O)N1CC[C@H]2OCC[C@@]2(C(=O)NCCc2ccccn2)C1,7.55
13,COc1ccccc1C1CC(=O)Nc2nc(N3CCCCC3)sc21 (centres undefined),-71.12
14,Cc1noc(C)c1CCC(=O)N1CCCCC1CNS(C)(=O)=O (centres undefined),-3.46
15,CCC(C)(CNC(=O)Nc1nccs1)N1CCOCC1 (centres undefined),21.24
16,CC(C)c1nccn1C(C)C(=O)NC1Cc2ccccc2C1 (centres undefined),51.72
17,CC(C)c1n[nH]c(C2CN(C(=O)CCc3cscn3)CCO2)n1 (centres undefined),53.33
18,COc1ccccc1[C@@H]1CN(Cc2c(C)noc2C)C[C@H]1C(=O)O,68.39
19,O=C(c1cnc(COc2ccccc2)nc1O)N1CCC(F)(F)CC1,10.91
20,Cc1nc2ccc(Cl)cn2c1CN1CCN(S(=O)(=O)N2CCCC2)CC1,-21.9
21,Cn1cnc2cc(C(=O)N3CCN(CCO)[C@@H]4CS(=O)(=O)C[C@@H]43)ccc21,55.36
22,CCN1CCC2(CCC1=O)CN(c1ccnc(SC)n1)CCN2C (centres undefined),-1.27
23,O=S1(=O)COCCN1Cc1ccc(Cl)c(F)c1,51.45
24,CCc1nnc(CNC(=O)CCC2CCCCN2C)s1 (centres undefined),-22.64
25,Cc1cc(C)n2ncc(CN3CCC(n4cc(CCO)nn4)CC3)c2n1,31.51
26,Cc1cccc(CNC[C@H]2Cn3ccnc3CO2)n1,9.42

row,Compound,INHIBITION [%]
1,CCN1C[C@@H]2[C@@H](OC)CCN(S(=O)(=O)c3ccccc3F)[C@@H]2C1,-22.38
2,COCC(=O)N[C@H]1C[C@@H](Cc2cc(CN3CCOCC3)on2)C1(C)C,19.39
3,Cc1nnc(CN2CCCC2c2ccc(C(C)(C)C)cc2)o1 (centres undefined),29.19
4,O=C(CC1CC1)N(Cc1cccnc1)CC1CCN(C2CCCC2)CC1,-53.72
5,CC(=O)c1cccc(NS(=O)(=O)c2cc(C)c(C(=O)O)s2)c1,-18.41
6,CNS(=O)(=O)c1ccc(CNC(=O)C2CCCO2)cc1 (centres undefined),52.17
7,CN(CC(=O)Nc1ccncc1)CC1CCCN1c1cccnn1 (centres undefined),-22.08
8,O=C(Cc1ccc2c(c1)OCCO2)N1CCCC(n2cccn2)C1 (centres undefined),56.12
9,CNc1cccc(C2CCN(C(C)=O)CC2)n1,28.4
10,CC1=Nc2c(c(=O)[nH]n2C(C)C)C(c2ccc(F)c(F)c2)S1 (centres undefined),-52.59
11,Cc1cccc(-c2noc(CN3CCCC(Cn4cncn4)C3)n2)c1 (centres undefined),54.85
12,COCc1ncc(CN2CC[C@@](O)(COC)C(C)(C)C2)cn1,-20.75
13,Cc1ncc(CNC(=O)CCc2c(C)noc2C)c(C2CCCN2C)n1 (centres undefined),58.18
14,CCN1CCC(NC(=O)CN2CCCC2Cn2nc(C)nc2C)CC1 (centres undefined),-2.82
15,CCc1cnc(CN(C(C)=O)C2CCN(CCS(C)(=O)=O)C2)o1 (centres undefined),-9.62
16,COc1ccc(-c2nnc(SCC(=O)NCC(C)C)[nH]2)c(OC)c1,-8.24
17,CN(C(=O)c1cccnc1)C1CCCN(CCc2ccccc2)C1 (centres undefined),52.08
18,CCn1cc(C(=O)N2CCCC(c3nccs3)C2)cn1 (centres undefined),2.6
19,CCN(CCO)C[C@@H]1CN(c2nc(C)cc(C)n2)C[C@@H]1CO,5.88
20,O=C(c1ccn(-c2cccc(F)c2)n1)N1CCN(CC2CC2)CC1,-40.27
21,Cc1nc(C2CCN(C(=O)c3cscn3)CC2)c2sccn12,45.5
22,Cc1cc(CN(C)CCN(C)c2ccccc2)no1,7.62
23,NCCc1cccc(CN2CCN(c3cccc(Cl)c3)C(=O)C2)c1,31.35
24,COCC(=O)N1C[C@H]2CCCC(OCc3cccnc3)[C@H]2C1 (some centres undefined),-34.83
25,CC(C)(C)c1ccc(-n2ncc3c2CCCC3N)cc1 (centres undefined),46.95
26,Cc1ccc(C(N)c2cccc(S(C)(=O)=O)c2)cc1 (centres undefined),54.92

row,Compound,INHIBITION [%]
1,O=C(CCN1CCOCC1)Nc1cccc(CNCc2ccsc2)c1,3.54
2,CCn1ncc(Br)c1CN(C)S(=O)(=O)c1ccc(C)cc1,0.3
3,Cc1cnc(CN(C)C2CCN(CCCc3cnn(C)c3)C2)o1 (centres undefined),8.42
4,CC1CCN(CC(=O)N(C)CCc2noc(C3CC3)n2)C1=O (centres undefined),27.73
5,O=C(c1ccc(S(=O)(=O)NC2CCC2)cc1)N1CC[C@H]2CNC[C@H]21,-13.8
6,Cc1occc1C(=O)N1CCCC2(CCN(CCN3CCCC3)C2=O)C1 (centres undefined),-15.36
7,CCOc1cc(F)ccc1NC(=O)NCC(c1cnn(C)c1)N(C)C (centres undefined),-24.88
8,CC(C)(O)CN1CCN(C(=O)COCC(F)(F)F)CC1,13.76
9,Cc1cc(CN2CCc3nn(C)c(=O)cc3C2)on1,-2.31
10,CCc1cnc(C)nc1NC(C)C(=O)Nc1cc(F)ccc1C (centres undefined),20.32
11,COCCC1COC2(CCN(C(=O)c3ccsc3)CC2)C1 (centres undefined),56.71
12,O=C1NCCCCC1Sc1nnc(N2CCCC2)n1C1CC1 (centres undefined),-20.55
13,CCn1nc(C)c2nc(C(C)C)nc(N3CCC(O)CC3)c21,5.86
14,O=C(O)c1cc(NS(=O)(=O)c2cccc(Cl)c2F)ccc1Cl,36.65
15,Cc1n[nH]c(C2CN(C(=O)c3ccc4c(c3)CCCC4)CCO2)n1 (centres undefined),-1.87
16,CNC(=O)c1cccc(NCCOc2ccc(CC#N)cc2)c1C,34.46
17,COCCN1CCC(CNC(=O)C2(c3cccc(Cl)c3)CC2)C1 (centres undefined),56.02
18,CCNC(=O)N(C)C(c1cccnc1)C(C)C (centres undefined),42.2
19,CCn1nc(C)c(-c2cncn2Cc2ccccc2CN(C)C)c1C,17.29
20,O=C1[C@H]2CN(CC3CCOCC3)C[C@H]2CN1Cc1cccc(F)c1,14.13
21,COc1ccccc1Nc1nc2c(s1)C(=O)CN(C(=O)CC(C)C)C2,2.6
22,Cc1nn(C)c(C)c1C(=O)NN1CCOCC1,27.88
23,CC(NC(N)=O)C(=O)N1CCCN(Cc2nccn2C(C)C)CC1 (centres undefined),-7.5
24,Cc1nc(C)c(C(=O)N2CCc3nnc(C4CCCCN4C)n3CC2)s1 (centres undefined),26.44
25,COCCN1C[C@H]2[C@@H](C1)N(C(=O)CCc1ccccc1)CC[C@H]2OC,25.02
26,CC(CS(C)(=O)=O)N(C(=O)Nc1ccc(F)cc1F)C1CC1 (centres undefined),-3.43

row,Compound,INHIBITION [%]
1,CC(C)=CCN1C[C@@H]2CC[C@H]1CN(C(=O)c1ccc3c(c1)OCO3)C2,34.98
2,CCn1c(CN2CCC(O)(C(=O)OC)CC2)nc2c(F)cccc21,54.32
3,CCOC1CCN(C(=O)c2c(Cl)c3ccccc3n2C)CC1,2.8
4,CCN1CCC(CC(=O)NCc2nc(C)cc(C)n2)CC1,-28.09
5,Cn1nc(C2CC2)c2c1NC(=O)CC2c1ccc(CN2CCCCC2)s1 (centres undefined),22.63
6,CCN(C(=O)c1cc(C)nc2ccccc12)C1CC(=O)NC1=O (centres undefined),10.93
7,Cc1cc(CN2CCC3(CC2)CC(C(=O)O)N(C(=O)C2CC2)C3)oc1C (centres undefined),9.11
8,CCc1nc2n(n1)CC(NCc1cn(C)nc1-c1cccnc1)CC2 (centres undefined),54.29
9,COc1ccc(CCCN(C)C(=O)c2cc(Cl)c[nH]2)cc1OC,32.31
10,Cn1c(Cn2cccn2)nnc1C1CCN(Cc2ccccc2Cl)CC1,15.75
11,Cc1cnn(CC(C)NCC(=O)Nc2ccc(Cl)cn2)c1 (centres undefined),42.11
12,COCc1ccc(C(=O)N2CC[C@H](O)[C@@H](n3ccnc3)CC2)cc1,-7.01
13,CCC(O)CN1CCN(C(=O)c2cccc3c2OCC(=O)N3)CC1 (centres undefined),-29.24
14,Cc1nc(CNC(=O)Nc2ccc(N(C)C)nc2)sc1C,74.34
15,COc1cc2nc3n(c(=O)c2cc1OC)CCN(C(=O)C1CCC1)CC3,-50.24
16,CCCn1nc2c(cc1=O)CN(Cc1cc(C)no1)CC2,62
17,OC(CN1CCN(Cc2cccnc2)CC1)c1cccs1 (centres undefined),-11.22
18,COCc1ccccc1C(=O)N1CCCC1Cn1nc(C)cc1C (centres undefined),-63.06
19,CSCCC(NC(N)=O)C(=O)NCc1ccc(-n2cccn2)cc1 (centres undefined),50.42
20,CC(C)c1nnc(NC(=O)CSCc2cc(=O)n3ccccc3n2)s1,1.87
21,c1cncc(COCC2CN(Cc3ccco3)Cc3ccnn3C2)c1 (centres undefined),1.22
22,CCc1csc(C2CCCN(C(=O)c3ccc(=O)n(C)n3)C2)n1 (centres undefined),26.51
23,CCc1nccn1C1CCCN(C(=O)c2ccc3nncn3c2)C1 (centres undefined),-32.49
24,Cc1c(CCC(=O)N2CCCC2c2ccnc(N(C)C)c2)cnn1C (centres undefined),24.13
25,CCc1nnc(CNC(=O)CCN2CCN(c3cccc(C)c3)CC2)s1,-27.19
26,CCc1ncc2c(n1)CN(Cc1nnc(CC)o1)CC2,9.18
